Test results as given in PubChem BioAssay (NCATS).
Inconclusive results are not listed. Calls of active or inactive are those of the source. Calls follow the shape of the dose curve; as a rule, active = well fitted cell-killing curve with a large enough effect; inconclusive = small, poorly fitted or top-dose-only effect, or effect the other way; inactive = flat fitted curve, though single readings scatter.

Tests used:
Assay in all cases: Primary qHTS to identify gynecologic anti-cancer compounds using libraries of approved drugs and bioactive compounds (AID 1345084); also: nearly all actives have a fitted effect of over 55% in size
[1] = system: C33A; settings: Gynecologic cancer cell panel viability, ATPlite luminescence, 48 h; series mostly up to 57.5 µM
Procedure, shortened: (§1)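 Cells, 1,000 per well, plated 16 h, then exposed 48 h at 37 C to compounds. Viability by ATPlite luminescence after 15 min at room temperature.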

[2] = system: CAOV3; settings: Gynecologic cancer cell panel viability, ATPlite luminescence, 48 h; series mostly up to 57.5 µM
Procedure, shortened: as §1

[3] = system: CASKI; settings: Gynecologic cancer cell panel viability, ATPlite luminescence, 48 h; series mostly up to 57.5 µM
Procedure, shortened: as §1

[4] = system: Es-2; settings: Gynecologic cancer cell panel viability, ATPlite luminescence, 48 h; series mostly up to 57.5 µM
Procedure, shortened: as §1

[5] = system: HeLa; settings: Gynecologic cancer cell panel viability, ATPlite luminescence, 48 h; series mostly up to 57.5 µM
Procedure, shortened: as §1

[6] = system: Hek293T; settings: Gynecologic cancer cell panel viability, ATPlite luminescence, 48 h, control line for the selectivity index; series mostly up to 57.5 µM
Procedure, shortened: as §1

[7] = system: JEG-3; settings: Gynecologic cancer cell panel viability, ATPlite luminescence, 48 h; series mostly up to 57.5 µM
Procedure, shortened: as §1

[8] = system: OV90; settings: Gynecologic cancer cell panel viability, ATPlite luminescence, 48 h; series mostly up to 57.5 µM
Procedure, shortened: as §1

[9] = system: PA-1; settings: Gynecologic cancer cell panel viability, ATPlite luminescence, 48 h; series mostly up to 57.5 µM
Procedure, shortened: as §1

[10] = system: SKOV3; settings: Gynecologic cancer cell panel viability, ATPlite luminescence, 48 h; series mostly up to 57.5 µM
Procedure, shortened: as §1

[11] = system: Tov-21-G; settings: Gynecologic cancer cell panel viability, ATPlite luminescence, 48 h; series mostly up to 57.5 µM
Procedure, shortened: as §1

[12] = system: Tov112D; settings: Gynecologic cancer cell panel viability, ATPlite luminescence, 48 h; series mostly up to 57.5 µM
Procedure, shortened: as §1
% is scaled to controls: 0 for no effect and ±100 for the full control effect.

CC1CCC2(C=O)C(CO)=CCCC2C1(C)CC(=O)O (stereo not drawn)
inactive: Potency [1] | Potency [2] | Potency [3] | Potency [4] | Potency [5] | Potency [6] | Potency [7] | Potency [8] | Potency [9] | Potency [10] | Potency [11] | Potency [12]

COc1cc(Br)c(S(=O)(=O)Nc2ccc(C(F)(F)F)c(O[C@@H]3CCN(C)C3)c2)cc1OC
inactive: Potency [1] | Potency [2] | Potency [3] | Potency [4] | Potency [5] | Potency [6] | Potency [7] | Potency [8] | Potency [9] | Potency [10] | Potency [11] | Potency [12]

CCn1cc(NC(=S)Nc2cc(Cl)ccc2OC)c(C(N)=O)n1
inactive: Potency [1] | Potency [2] | Potency [3] | Potency [4] | Potency [5] | Potency [6] | Potency [7] | Potency [8] | Potency [9] | Potency [10] | Potency [11] | Potency [12]

CCNC(=O)Nc1ncc(-c2cc(-c3c(C)cc(OC)cc3C)nc(-c3cnccn3)n2)s1
inactive: Potency [1] | Potency [2] | Potency [3] | Potency [4] | Potency [5] | Potency [6] | Potency [7] | Potency [8] | Potency [9] | Potency [10] | Potency [11] | Potency [12]

COc1c2cc(c(O)c1OC)-c1cc(ccc1O)CCC(O)CCCC2 (stereo not drawn)
inactive: Potency [1] | Potency [2] | Potency [3] | Potency [4] | Potency [5] | Potency [6] | Potency [7] | Potency [8] | Potency [9] | Potency [10] | Potency [11] | Potency [12]

C=CCC1=C[C@]2(OC)[C@H](C)[C@@H](c3ccc(O)c(OC)c3)O[C@]2(OC)CC1=O
inactive: Potency [1] | Potency [2] | Potency [3] | Potency [4] | Potency [5] | Potency [6] | Potency [7] | Potency [8] | Potency [9] | Potency [10] | Potency [11] | Potency [12]

COC(=O)C12CCC(C)C(C)C1C1=CCC3C4(C)CCC(OC(C)=O)C(C)(C)C4CCC3(C)C1(C)CC2 (stereo not drawn)
inactive: Potency [1] | Potency [2] | Potency [3] | Potency [4] | Potency [5] | Potency [6] | Potency [7] | Potency [8] | Potency [9] | Potency [10] | Potency [11] | Potency [12]

O=C(O)COCCN1CCN([C@H](c2ccccc2)c2ccc(Cl)cc2)CC1
inactive: Potency [1] | Potency [2] | Potency [3] | Potency [4] | Potency [5] | Potency [6] | Potency [7] | Potency [8] | Potency [9] | Potency [10] | Potency [11] | Potency [12]

Fc1ccc2nc(CCC#Cc3ccccn3)cn2c1
inactive: Potency [1] | Potency [2] | Potency [3] | Potency [4] | Potency [5] | Potency [6] | Potency [7] | Potency [8] | Potency [9] | Potency [10] | Potency [11] | Potency [12]

CCC[C@@H]1O[C@@H]2C[C@H]3[C@@H]4CCC5=CC(=O)C=C[C@]5(C)[C@H]4[C@@H](O)C[C@]3(C)[C@]2(C(=O)CO)O1
inactive: Potency [1] | Potency [2] | Potency [3] | Potency [4] | Potency [5] | Potency [6] | Potency [7] | Potency [8] | Potency [9] | Potency [10] | Potency [11] | Potency [12]

OC[C@H]1O[C@@H](OC[C@H]2O[C@@H](OC/C=C/c3ccccc3)[C@H](O)[C@@H](O)[C@@H]2O)[C@@H](O)[C@@H]1O
inactive: Potency [1] | Potency [2] | Potency [3] | Potency [4] | Potency [5] | Potency [6] | Potency [7] | Potency [8] | Potency [9] | Potency [10] | Potency [11] | Potency [12]

C=C1[C@H](OC(C)=O)[C@H]2[C@@H](OC(C)=O)[C@](C)(OC(C)=O)C[C@]2(OC(C)=O)C(=O)[C@H](C)/C=C/C(C)(C)C(=O)[C@H](OC(=O)C(C)CC)[C@H]1OC(C)=O (stereo partly drawn)
inactive: Potency [1] | Potency [2] | Potency [3] | Potency [4] | Potency [5] | Potency [6] | Potency [7] | Potency [8] | Potency [9] | Potency [10] | Potency [11] | Potency [12]

CC(C)C(C#N)O[C@@H]1O[C@H](CO[C@@H]2O[C@@H](C)[C@H](O)[C@@H](O)[C@H]2O)[C@@H](O)[C@H](O)[C@H]1O (stereo partly drawn)
inactive: Potency [1] | Potency [2] | Potency [3] | Potency [4] | Potency [5] | Potency [6] | Potency [7] | Potency [8] | Potency [9] | Potency [10] | Potency [11] | Potency [12]

CC1(C)CC[C@]2(C(=O)O[C@@H]3O[C@H](CO[C@@H]4O[C@H](CO)[C@@H](O)[C@H](O)[C@H]4O[C@@H]4O[C@H](CO)[C@H](O)[C@H](O)[C@H]4O)[C@@H](O)[C@H](O[C@@H]4O[C@H](CO)[C@@H](O)[C@H](O)[C@H]4O)[C@H]3O)CC[C@]3(C)C(=CCC4[C@@]5(C)CC[C@H](O[C@@H]6OC[C@@H](O)[C@H](O)[C@H]6O)[C@@](C)(C(=O)O)C5CC[C@]43C)[C@@H]2C1 (stereo partly drawn)
inactive: activity change, negative = cytotoxicity [1] -13.6% [at 6.55 µM] | activity change, negative = cytotoxicity [2] 6.72% [at 6.55 µM] | activity change, negative = cytotoxicity [3] -6.95% [at 6.55 µM] | activity change, negative = cytotoxicity [4] 3.44% [at 6.55 µM] | activity change, negative = cytotoxicity [5] 0.826% [at 6.55 µM] | activity change, negative = cytotoxicity [6] 8.22% [at 6.55 µM] | activity change, negative = cytotoxicity [7] -2.73% [at 6.55 µM] | activity change, negative = cytotoxicity [8] 3.06% [at 6.55 µM] | activity change, negative = cytotoxicity [9] -1.12% [at 6.55 µM] | activity change, negative = cytotoxicity [10] 19.9% [at 6.55 µM] | activity change, negative = cytotoxicity [11] 4.04% [at 6.55 µM] | activity change, negative = cytotoxicity [12] 5.73% [at 6.55 µM]
